High-throughput results as filed in PubChem BioAssay.
U2OS ROS induce: ROS inducers in U2OS cancer cells, primary screen, cell-based, H2DCF-DA fluorescence. U2OS ROS induction. hit rate 2% among 46,000. ROS induction (% of piperlongumine), % at 10 µM; in the data active = ROS induction above about 79%, passing the limit was not always enough; inconclusive = no clear call, values can overlap the other calls;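 note: 0% = DMSO vehicle median and 100% = reference compound median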
PD-1 reverse act: activators reversing PD-1 mediated T-cell inhibition, primary screen, luminescence, primary human CD4 T cells, PD-L1 beads; 29,000 tested, under 10 active; activation, % (test concentration not listed); CellTiter-Glo 96 h; AID 2316, 2010; call rule not given here;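 note: 0% = median vehicle wells and 100% = positive control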
YB-1 expression: inhibitors of YB-1 gene expression, primary screen, cell-based, fluorescence; U2OS, qRT-PCR YB-1 vs CDIP delta delta Cp, 16 h; stronger effect = higher value; zero = DMSO, each unit about twofold; delta delta Cp (YB-1 minus CDIP) (test concentration not listed); hit rate 0.37% among 30,000; AID 434959, 2010;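 active = delta delta Cp rounded down to an integer at or above 3, about 3 SD of DMSO wells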;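 note: higher means less YB-1 transcript or more CDIP transcript relative to DMSO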
NOMO-1 viab: NOMO-1 AML cell viability reduction, primary screen, STK33 inhibitor project, CellTiter-Glo luminescence | hit rate 7.5% among 37,000 | NOMO-1 AML viability, 72 h | inhibition, % (no concentration beside the values); in the data active = inhibition above about 80%; inconclusive = no clear call, values can overlap the other calls
Active calls of the source: *. The full list was thinned out, with hits kept by preference.

Screening Cc1nnc(SCC(=O)Nc2sc3c(c2C#N)CCC(C(C)(C)C)C3)s1 (configuration not stated) returned U2OS ROS induce 0.0, PD-1 reverse act -0.3 and NOMO-1 viab 40.5.
C[C@H]1CN([C@@H](C)CO)C(=O)c2cc(NS(=O)(=O)c3ccccc3)ccc2O[C@@H]1CN(C)Cc1ccc(Oc2ccccc2)cc1 was read as U2OS ROS induce 62.4, PD-1 reverse act -3.9, YB-1 expression 0.528 and NOMO-1 viab 68.3.
For O=S(=O)(CCSc1nc2ccccc2o1)c1nc2ccccc2s1 the results were U2OS ROS induce 32.1, PD-1 reverse act -12.5 and NOMO-1 viab 126.8*.
Screening Cc1nnc(SCC(=O)Nc2ccc(Cl)c(C)c2)s1 returned U2OS ROS induce 3.7, PD-1 reverse act 1.0 and NOMO-1 viab 0.7.
`Cc1noc(C)c1S(=O)(=O)Nc1ccc2c(c1)CC(=O)N([C@@H](C)CO)C[C@H](C)[C@H](CN(C)Cc1ccc(C(F)(F)F)cc1)O2` gave U2OS ROS induce 24.0, PD-1 reverse act -3.4, YB-1 expression -0.0735 and NOMO-1 viab 82.8*.
Cc1ccc(C)c(C(Nc2ccccn2)c2ccc3ccc(C)nc3c2O)c1 (configuration not stated) was read as U2OS ROS induce 26.8, PD-1 reverse act -13.0 and NOMO-1 viab 106.9*.
C=CC(C)(C)[C@@]12CC(=O)C(=O)N3/C(=C/c4cnc[nH]4)C(=O)N[C@]31N(OC)c1ccccc12 was read as U2OS ROS induce -7.8, PD-1 reverse act 0.2, YB-1 expression 0.32 and NOMO-1 viab 117.9*.
Cc1cc(N2CCCC2)ccc1/C=C(/C#N)c1ccc(F)cc1 was read as U2OS ROS induce 73.5.
Screening C[C@@H]1CN([C@@H](C)CO)C(=O)c2cc(NC(=O)Cc3cn(C)c4ccccc34)ccc2O[C@@H]1CN(C)Cc1ccc(C(=O)Nc2ccccc2N)cc1 returned U2OS ROS induce 12.9, PD-1 reverse act -3.5, YB-1 expression -0.17 and NOMO-1 viab 99.4*.
Screening C[C@H](CO)N1C[C@H](C)[C@@H](CN(C)Cc2ccc(C(F)(F)F)cc2)Oc2ccc(NC(=O)Nc3ccc(F)cc3)cc2C1=O returned U2OS ROS induce 21.4, PD-1 reverse act -1.1, YB-1 expression -0.00896 and NOMO-1 viab 119.4*.
Cc1cc(C(=O)Nc2cccc3c2O[C@@H](CN(C)Cc2ccc(Oc4ccccc4)cc2)[C@H](C)CN([C@H](C)CO)C3=O)n(C)n1 was read as U2OS ROS induce 105.7*, PD-1 reverse act -2.7, YB-1 expression -0.21 and NOMO-1 viab 89.3*.
Cc1noc(C)c1S(=O)(=O)Nc1ccc2c(c1)C(=O)N([C@H](C)CO)C[C@H](C)[C@@H](CN(C)Cc1ccccc1)O2 was read as U2OS ROS induce 3.4, PD-1 reverse act -1.3, YB-1 expression -0.267 and NOMO-1 viab 19.2.
`COc1cc2c(c(OC)c1OC)-c1cc3c(cc1C[C@H]1C(=O)OC[C@@H]1C2)OCO3` gave U2OS ROS induce 21.7, PD-1 reverse act -1.1, YB-1 expression -0.023 and NOMO-1 viab 105.8*.
For C[C@H]1CN([C@@H](C)CO)C(=O)Cc2cc(NC(=O)Nc3ccc(C(F)(F)F)cc3)ccc2O[C@H]1CN(C)S(=O)(=O)c1cn(C)cn1 the results were U2OS ROS induce -2.9, PD-1 reverse act -0.4, YB-1 expression 0.233 and NOMO-1 viab 125.3*.
For CC(=O)Nc1ccc(NC(=O)c2cccc(C(=O)OC(C)C)n2)cc1 the results were U2OS ROS induce -0.5, PD-1 reverse act 0.0, YB-1 expression -0.0752 and NOMO-1 viab 106.8*.
Screening C[C@H](CO)N1C[C@H](C)[C@H](CN(C)S(=O)(=O)c2cccs2)Oc2ncc(C#Cc3ccc(C(F)(F)F)cc3)cc2C1=O returned U2OS ROS induce 110.1* and YB-1 expression 5.97*.
Screening COc1ccc(OCC(=O)Nc2cc(-c3nnc(OC)c4ccccc34)ccc2N2CCCCC2)cc1 returned U2OS ROS induce 5.6, PD-1 reverse act 2.4 and NOMO-1 viab 89.1*.
For COC(=O)C(CC#Cc1ccc2c(c1)[C@]1(C(=O)N2)[C@H](c2ccccc2OCCO)N2[C@H](c3ccccc3)[C@H](c3ccccc3)OC(=O)[C@H]2[C@@H]1C(=O)N1CCN(c2ncccn2)CC1)C(=O)OC the results were U2OS ROS induce 99.0* and YB-1 expression -0.153.
COc1ccc(C(=O)CC2(O)C(=O)Nc3ccc(Cl)cc32)cc1OC (configuration not stated) was read as U2OS ROS induce -3.0, PD-1 reverse act -1.4 and NOMO-1 viab 25.4.
C[C@@H]1CN([C@@H](C)CO)C(=O)c2cc(NC(=O)C3CCCCC3)ccc2O[C@H]1CN(C)C(=O)Nc1cccc2ccccc12 was read as U2OS ROS induce 13.4, PD-1 reverse act 0.6, YB-1 expression 5.59* and NOMO-1 viab 13.2.
Screening C=CCN1C(=O)C(O)(CC(=O)c2ccc(OC)c([N+](=O)[O-])c2)c2ccccc21 (configuration not stated) returned U2OS ROS induce -6.0, PD-1 reverse act -10.2 and NOMO-1 viab 118.9*.
Screening O=C1CSC(=S)N1CCc1ccc(Cl)cc1 returned U2OS ROS induce 0.8, PD-1 reverse act 0.1, YB-1 expression 0.28 and NOMO-1 viab 113.0*.
For COc1cccc(S(=O)(=O)N(C)C[C@@H]2Oc3ncc(C#Cc4ccc(C(F)(F)F)cc4)cc3C(=O)N([C@H](C)CO)C[C@@H]2C)c1 the results were U2OS ROS induce 129.2* and YB-1 expression 0.711.
For CC1(C)CC(=O)C2=C(C1)N(Cc1ccc(F)cc1)C(=O)C2(NC(=O)c1cccnc1)C(F)(F)F (configuration not stated) the results were U2OS ROS induce -10.7, PD-1 reverse act 1.1 and NOMO-1 viab -13.1.
Screening CC1CCC(C(C)C)C(NC(=S)Nc2cccc(F)c2)C1 (configuration not stated) returned U2OS ROS induce 5.7, PD-1 reverse act -23.4, YB-1 expression -0.217 and NOMO-1 viab 121.8*.
COc1ccc(S(=O)(=O)Nc2cccc3c2O[C@@H](CN(C)Cc2ccc(C(=O)Nc4ccccc4N)cc2)[C@@H](C)CN([C@H](C)CO)C3=O)cc1 was read as U2OS ROS induce 20.7, PD-1 reverse act 1.7, YB-1 expression -0.178 and NOMO-1 viab 110.3*.
Screening C[C@@H]1CN([C@H](C)CO)C(=O)Cc2cc(NS(=O)(=O)c3cn(C)cn3)ccc2O[C@H]1CN(C)C(=O)Nc1cccc2ccccc12 returned U2OS ROS induce 7.7, YB-1 expression 0.0579 and NOMO-1 viab 4.9.
`C[C@@H]1CN([C@H](C)CO)C(=O)c2cc(NC(=O)Nc3ccc(C(F)(F)F)cc3)ccc2O[C@@H]1CN(C)Cc1ccc(C(F)(F)F)cc1` gave U2OS ROS induce 2.9, PD-1 reverse act -5.7, YB-1 expression -0.00831 and NOMO-1 viab 114.6*.
`NC(=O)CSc1nc2c(sc3ccccc32)c(=O)n1-c1ccccc1` gave U2OS ROS induce 10.3.
Screening CC(C(=O)O)n1cnc2scc(-c3ccc(Cl)cc3)c2c1=O (configuration not stated) returned U2OS ROS induce -12.1.
COc1ccc(CN2C(=O)C(O)(CC(=O)c3c(C)coc3C)c3ccccc32)cc1OC (configuration not stated) was read as NOMO-1 viab 50.2.
C[C@@H]1O[C@@H](O[C@@H]2C=C(CO)[C@H]3[C@H](O[C@@H]4O[C@H](CO)[C@@H](O)[C@H](O)[C@H]4O)OC=C[C@H]32)[C@H](O)[C@H](O)[C@H]1OC(=O)/C=C/c1ccccc1 was read as U2OS ROS induce -8.6, PD-1 reverse act 1.5, YB-1 expression -0.149 and NOMO-1 viab -9.2.
Screening Cc1ccc(S[C@]2(C(=O)NC(C)C)CC(=O)N(C3CCCCC3)[C@@H]2c2ccc(CO)cc2I)cc1 returned U2OS ROS induce 200.5* and YB-1 expression 0.111.
`Nc1c(C(=O)NCC2CCCO2)sc2ccc(S(=O)(=O)N3CCCCC3)cc12` (configuration not stated) gave U2OS ROS induce -12.0.
